In PubChem BioAssay (Tox21):
Several values for one entry are separate records, joined by “and”; a condition that tells them apart may be missing. Equal entries are not always repeated. Records with an inconclusive call do not appear. More than one record can exist for a structure, and the calls need not agree. Activity calls are given as the source filed them. Unless noted, calls follow the shape of the dose curve; as a rule, active = well fitted curve in the direction sought with a large enough effect in the repeat runs; inconclusive = weak or mixed curves; inactive = no such curve, though single readings can be large; an effect the other way counts as inactive or inconclusive.

Experiments:
[1] = biological target: Estrogen receptor (Homo sapiens) (UniProt P03372); assay: qHTS assay to identify small molecule antagonists of the estrogen receptor alpha (ER-alpha) signaling pathway using the BG1 cell line in the presence of 0.1 nM 17-beta-estradiol (AID 1259244); also: nearly all actives have a fitted effect of over 50% in size
Chain of Estrogen receptor (Homo sapiens) (P03372 whole entry, looked up): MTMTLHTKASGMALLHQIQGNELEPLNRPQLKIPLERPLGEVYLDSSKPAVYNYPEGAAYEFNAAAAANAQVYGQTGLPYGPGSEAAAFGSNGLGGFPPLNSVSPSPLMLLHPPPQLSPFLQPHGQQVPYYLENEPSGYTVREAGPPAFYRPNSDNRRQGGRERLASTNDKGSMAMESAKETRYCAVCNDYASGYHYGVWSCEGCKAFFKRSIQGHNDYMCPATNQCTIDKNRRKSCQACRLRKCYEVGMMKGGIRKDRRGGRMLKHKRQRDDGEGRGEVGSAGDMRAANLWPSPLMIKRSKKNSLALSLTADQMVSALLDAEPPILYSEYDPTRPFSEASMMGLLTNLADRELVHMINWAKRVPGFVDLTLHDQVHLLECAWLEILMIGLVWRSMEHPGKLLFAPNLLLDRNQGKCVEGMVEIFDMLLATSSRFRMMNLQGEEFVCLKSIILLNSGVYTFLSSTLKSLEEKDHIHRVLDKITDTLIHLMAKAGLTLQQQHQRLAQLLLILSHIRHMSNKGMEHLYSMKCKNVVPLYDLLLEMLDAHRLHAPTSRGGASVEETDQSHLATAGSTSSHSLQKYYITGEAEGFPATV
Procedure, shortened: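 VM7Luc4E2 cells (endogenous full-length ER-alpha, stable 4xERE-luciferase) were grown 5 days in phenol red-free medium with charcoal-stripped FBS, then exposed 22 h at 37C to compounds plus 0.1 nM (final) 17beta-estradiol; ONE-Glo luminescence read-out.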

[2] = qHTS assay to identify small molecule phospholipidosis (PLD) inducers (AID 1259344; active = well fitted curve in the direction sought with a large enough effect; an effect the other way counts as inactive or inconclusive)
Procedure, shortened: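 HepG2 cells on collagen I, attached 4 h at 37 C, were co-treated with compound and LipidTOX Red dye for 24 h at 37 C, then fixed with paraformaldehyde plus Hoechst 33342 and imaged by high-content microscopy for phospholipid accumulation.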

[3] = qHTS assay to identify small molecule HDAC inhibitors (AID 1259364); also: nearly all actives have a fitted effect of over 45% in size; also: potency is read from the fitted curve at half-maximal effect
Procedure, shortened: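 Wild-type HCT-116 cells were plated overnight, exposed to compounds for 2 h at 37 °C, then given HDAC-Glo class I/II luminogenic reagent for 30 min at room temperature before luminescence was read.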

[4] = qHTS assay to identify small molecule HDAC inhibitors - cell viability counter screen (AID 1259365); also: series mostly up to about 92 µM; nearly all actives have a fitted effect of over 50% in size
Procedure, shortened: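 Following a 2hr exposure of overnight-plated wild-type HCT-116 cells to DMSO-delivered compounds, CellTiter-Glo was added and luminescence recorded after 30min at room temperature.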

[5] = qHTS assay to identify small molecule agonists of the sonic hedgehog signaling (Shh) pathway - cell viability counter screen (AID 1259366); also: nearly all actives have a fitted effect of over 50% in size; also: potency is read from the fitted curve at half-maximal effect
Procedure, shortened: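 After a 4hr attachment at 37C, NIH/3T3 cells bearing an integrated Gli1-driven luciferase reporter were dosed with compounds. Treatment lasted 24hr, with the final hour including CellTiter-Fluor for a fluorescence viability measurement.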

[6] = qHTS assay to identify small molecule antagonists of the sonic hedgehog signaling (Shh) pathway - cell viability counter screen (AID 1259367); also: nearly all actives have a fitted effect of over 55% in size; also: potency is read from the fitted curve at half-maximal effect
Procedure, shortened: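 NIH/3T3-derived Gli1-Luc reporter cells (2,000 per well) rested 4 hr at 37 C, then received DMSO compounds plus conditioned medium. After 23 hr of treatment, CellTiter-Fluor was added for 1 hr at 37C and fluorescence read.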

[7] = qHTS assay to identify small molecule agonists of the sonic hedgehog signaling (Shh) pathway (AID 1259368; calls by dose curve; also: series mostly up to about 92 µM; nearly all actives have a fitted effect of over 15% in size)
Procedure, shortened: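 NIH/3T3-derived 3T3Gli1-Luc cells carrying a stably integrated Gli1 response element–firefly luciferase reporter were plated, left 4 hr at 37 C, then given compounds in DMSO for 24 hr. Luminescence was read 30 min after adding luciferase reagent.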

[8] = qHTS assay to identify small molecule antagonists of the sonic hedgehog signaling (Shh) pathway (AID 1259369; calls by dose curve; also: nearly all actives have a fitted effect of over 45% in size; also: potency is read from the fitted curve at half-maximal effect)
Procedure, shortened: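 NIH/3T3-derived 3T3Gli1-Luc cells with stably integrated Gli1-Luc reporter were preincubated 4hr at 37 C, then given compounds in DMSO plus Shh conditioned medium and incubated 24hr. Firefly luciferase luminescence read after 30min reagent at room temperature.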

[9] = biological target: Estrogen receptor beta (Homo sapiens) (UniProt Q92731); assay: qHTS assay to identify small molecule agonists of the estrogen receptor beta (ER-beta) signaling pathway (AID 1259377; active = well fitted activation curve with a large enough effect in the signal ratio in the repeat runs, not every such curve was filed as active; the % refers to the signal ratio)
Chain of Estrogen receptor beta (Homo sapiens) (Q92731 whole entry, looked up): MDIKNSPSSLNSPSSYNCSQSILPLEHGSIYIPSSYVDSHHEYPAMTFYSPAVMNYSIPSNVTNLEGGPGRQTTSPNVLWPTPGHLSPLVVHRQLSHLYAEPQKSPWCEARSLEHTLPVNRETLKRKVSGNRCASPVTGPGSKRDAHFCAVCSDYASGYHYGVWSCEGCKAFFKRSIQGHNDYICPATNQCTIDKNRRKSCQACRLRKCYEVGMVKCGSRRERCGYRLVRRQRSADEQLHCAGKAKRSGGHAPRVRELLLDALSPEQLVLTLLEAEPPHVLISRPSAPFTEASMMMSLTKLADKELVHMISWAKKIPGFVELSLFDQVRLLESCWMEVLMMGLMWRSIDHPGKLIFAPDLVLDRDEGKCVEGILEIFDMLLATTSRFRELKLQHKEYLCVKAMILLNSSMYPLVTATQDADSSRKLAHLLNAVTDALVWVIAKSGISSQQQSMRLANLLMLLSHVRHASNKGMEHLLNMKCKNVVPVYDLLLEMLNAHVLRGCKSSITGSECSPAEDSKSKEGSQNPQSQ
Procedure, shortened: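 In HEK293T cells bearing a UAS-beta-lactamase reporter under ER-beta control, DMSO-delivered compounds were incubated for 16 hr at 37C. Activity was detected as fluorescence 2 hours after LiveBLAzer B/G FRET substrate addition.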

[10] = biological target: Estrogen receptor beta (Homo sapiens) (UniProt Q92731); assay: qHTS assay to identify small molecule antagonists of the estrogen receptor beta (ER-beta) signaling pathway (AID 1259378; active = well fitted inhibition curve with a large enough effect in the signal ratio in the repeat runs, not every such curve was filed as active; the % refers to the signal ratio)
Procedure, shortened: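 ER-beta-UAS-bla HEK293T (GripTite) cells in 2% charcoal-stripped FBS medium were preincubated 6 hr at 37C, dosed with compound, then stimulated with 1 nM E2 (final) for 16 hr; beta-lactamase reporter read by B/G FRET fluorescence after 2 hr substrate loading.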

Measured: Potency

CC(C)=C[C@@H]1[C@@H](C(=O)OCc2coc(Cc3ccccc3)c2)C1(C)C
not listed: [8] | [9] | [10]
inactive: all other assays above

CC(C)N1C(=O)c2ccccc2NS1(=O)=O
not listed: [2] | [9] | [10]
inactive: all other assays above

Nc1ccc(Br)cc1
43.2 µM (active) and inactive: [8]
not listed: [2] | [10]
inactive: all other assays above

Cc1ccc(N)cc1Cl
not listed: [2]
inactive: all other assays above

O=C1CCCN1
not listed: [2] | [9] | [10]
inactive: all other assays above

CCCN(CCC)c1c([N+](=O)[O-])cc(C(F)(F)F)cc1[N+](=O)[O-]
not listed: [2] | [9] | [10]
inactive: all other assays above

CN(N=O)c1ccccc1
not listed: [2]
inactive: all other assays above

O=C(NC(=O)c1c(F)cccc1F)Nc1cc(Cl)c(OC(F)(F)C(F)C(F)(F)F)cc1Cl (stereo unspecified)
inactive: all assays above

CCCCN(CC)C(=O)SCCC
not listed: [2]
inactive: all other assays above

O=[N+]([O-])c1ccc([As](=O)(O)O)cc1
not listed: [4] | [9] | [10]
inactive: all other assays above

CCCCCOC(=O)c1ccccc1C(=O)OCCCCC
not listed: [2]
inactive: all other assays above

O=[N+]([O-])c1ccccc1
inactive: all assays above

CC(Oc1ccc(Cl)cc1Cl)C(=O)O (stereo unspecified)
not listed: [2] | [9] | [10]
inactive: all other assays above

NCCc1ccc(O)cc1
inactive: all assays above

COP(N)(=O)SC (stereo unspecified)
not listed: [2]
inactive: all other assays above

O=c1n(Cl)c(=O)n(Cl)c(=O)n1Cl
not listed: [4]
inactive: all other assays above

Clc1ccc(Cl)cc1
385 nM (active) and inactive: [8]
inactive: all other assays above

CCOC(=O)c1ccccc1C(=O)OCC
not listed: [4] | [9] | [10]
inactive: all other assays above

CN=C=S
active: [8] 2.19 µM
not listed: [2] | [9] | [10]
inactive: all other assays above

Cc1[nH]c(=O)n(C(C)(C)C)c(=O)c1Cl
not listed: [2] | [9] | [10]
inactive: all other assays above

C#CCN(C)[C@H](C)Cc1ccccc1
inactive: all assays above

CN(C)CCO
not listed: [4]
inactive: all other assays above

CCNc1nc(NC(C)(C)C)nc(SC)n1
active: [8] 1.7 µM and 6.11 µM
not listed: [2]
inactive: all other assays above

CNC(=O)Oc1ccccc1OC(C)C
not listed: [2]
inactive: all other assays above

CCOP(=S)(OCC)Oc1cnc2ccccc2n1
active: [8] 27.3 µM
not listed: [2]
inactive: all other assays above

Cc1cc(-c2cc(C)c(N)c(C)c2)cc(C)c1N
active: [8] 2.74 µM and 21.3 µM
not listed: [2] | [9] | [10]
inactive: all other assays above

CC(C)NC(=O)N1CC(=O)N(c2cc(Cl)cc(Cl)c2)C1=O
54.5 µM (active) and inactive: [6]
active: [8] 10.9 µM
48.6 µM (active) and inactive: [5]
inactive: [1] | [3] | [4] | [7]

CCOP(OCC)OCC
not listed: [2] | [9] | [10]
inactive: all other assays above

c1cc2c3c(cccc3c1)CC2
not listed: [2]
inactive: all other assays above

Nc1ccccc1C(=O)O
inactive: all assays above

O=c1[nH]c2ccccc2c(=O)o1
not listed: [2] | [9] | [10]
inactive: all other assays above

C=C(C)CCl
not listed: [2] | [9] | [10]
inactive: all other assays above

CON(C)C(=O)Nc1ccc(Cl)c(Cl)c1
active: [3] 27.4 µM and 19.3 µM
not listed: [2] | [9] | [10]
inactive: all other assays above

COC(=O)c1ccccc1C(=O)OC
inactive: all assays above

COc1ccc2c3c1O[C@H]1[C@@H](O)C=C[C@H]4[C@@H](C2)N(C)CC[C@@]341
26.9 µM (active) and inactive: [6]
active: [8] 2.69 µM
21.3 µM (active) and inactive: [5]
not listed: [9] | [10]
inactive: all other assays above

CC(C)(C)OOC(C)(C)C
not listed: [2]
inactive: all other assays above

CCCCOC(=O)c1ccccc1C(=O)OCCCC
not listed: [2] | [4]
inactive: all other assays above

CC(C)OC(=O)Nc1cccc(Cl)c1
active: [3] 15.1 µM and 13.7 µM
not listed: [2]
inactive: all other assays above

CC1C=[C-]C=C1.[C-]#[O+].[C-]#[O+].[C-]#[O+].[Mn]
not listed: [2]
inactive: all other assays above

c1ccc(OP(Oc2ccccc2)Oc2ccccc2)cc1
not listed: [2]
inactive: all other assays above

[N-]=[N+]=[N-]
inactive: [1] | [3] | [5] | [6] | [7] | [8]

CC(Br)C(=O)O (stereo unspecified)
not listed: [2] | [4]
inactive: all other assays above

C1CN2CCN1CC2
not listed: [2] | [4]
inactive: all other assays above

CCC12COCN1COC2
inactive: [1] | [3] | [5] | [6] | [7] | [8]

CCN(CC)c1ccccc1
not listed: [2] | [4]
inactive: all other assays above

CC(=O)C=C(C)C
inactive: [1] | [3] | [5] | [6] | [7]

O=Cc1cccc(Oc2ccccc2)c1
not listed: [2]
inactive: all other assays above

Nc1c(Cl)c(Cl)nc(C(=O)O)c1Cl
not listed: [2] | [4]
inactive: all other assays above

CCC[CH2][Sn]([Cl])([Cl])[Cl]
inactive: [1] | [3] | [5] | [6] | [7] | [8]

C=CC(N)=O
inactive: [1] | [3] | [5] | [6] | [7] | [8]

CC(C)C1(C)N=C(c2nc3ccccc3cc2C(=O)O)NC1=O (stereo unspecified)
not listed: [2] | [4]
inactive: all other assays above

Cc1ccccc1O
not listed: [2]
inactive: all other assays above
